Assay: RPMI8226 myeloma cell viability, profiling panel, resazurin fluorescence, basal, 24 h, PK04 Diversity Set (AID 1180);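 note: RPMI8826 multiple myeloma cell line at 5000 cells per well; test concentration not given here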
Conditions: higher = more signal
C=CCNC(=O)[C@@H]1[C@H]2C(=O)O[C@H](c3ccccc3)[C@H](c3ccccc3)N2[C@H](c2ccc(OCCO)cc2)[C@@]12C(=O)Nc1ccc(C#CC3=CCCCC3)cc12 showed a z-score of -2.96. O=C/C=C/c1ccc(-c2ccccc2)cc1 gave a z-score of -5.15. CCCCCCc1nc(Cc2cc(OC)c(OC)c(OC)c2)c(C)c2c1[Si](C(C)C)(C(C)C)OC2 showed a z-score of 0.556. Compound [N-]=[N+]=Nc1ccccc1C[C@]1(C(=O)N2CCCCC2)N=C(c2ccc(OCCCO)cc2)O[C@H]1c1ccccc1 has a z-score of -2.06. COc1ccc(C(O)C2C=CC3C(=O)N(C)C(=O)C3N2Nc2ccccc2)cc1 (stereo not given) showed a z-score of -1.08. COc1ccc(C(=O)Nc2ccc(CN3C(=O)[C@]4(O[C@H](CC(=O)N(CCO)Cc5ccccc5)[C@@H]([Si](C)(C)c5ccc(OC)cc5)[C@@H]4C)c4ccccc43)cc2)cc1 gave a z-score of -1.84. C=C(COC)C(=O)CC[C@@H](OC(=O)c1ccccc1-c1ccccc1C(=O)O)c1ccccc1OCCO showed a z-score of -1.81. With C=C1C(=O)C=C2CN(C(=O)c3ccccc3)[C@@](Cc3ccc(F)cc3)(C(=O)OC)[C@@H]12 the z-score was -7.28. Work on C=CCOC(=O)[C@@H]1[C@H]2C(=O)O[C@H](c3ccccc3)[C@H](c3ccccc3)N2[C@H](c2ccc(OCCOC(=O)[C@H]3C[C@H]4C(=O)N[C@@H](CCCCN(C)C)C(=O)N4[C@H]3c3cccc(OCCO)c3)cc2)[C@@]12C(=O)Nc1ccccc12 yielded a z-score of 0.835. For COCCCNC(=O)[C@@]1(Cc2ccccc2I)c2ccccc2C(=O)N(Cc2ccccc2OC)[C@H]1c1ccc(CO)cc1, the z-score was 0.317. For COCCCNC(=O)[C@@]1(Cc2ccccc2I)c2ccccc2C(=O)N(C2CCCCC2)[C@H]1c1ccc(CO)cc1, the z-score was 0.448. Compound O=C1C2C=CC(C(O)C3CCCCC3)N(Nc3ccccc3F)C2C(=O)N1c1ccccc1 (stereo not given) has a z-score of -0.14. Compound COC(=O)C1(CC(C)C)C=C2C(=C(C)C(=O)C2C)CN1 (stereo not given) has a z-score of -1.8. CCOC(=O)C=C1C[C@@H](c2cccc([N+](=O)[O-])c2)O[C@@H](c2cccc([N+](=O)[O-])c2)O1 showed a z-score of -0.969. In the case of CC(C)Cc1ccc(CN2CC[C@@H](NC(=O)c3ccccc3)C2)cc1, the z-score is reported as -0.193. COc1ccc(CCNC(=O)[C@@]2(c3ccc([N+](=O)[O-])cc3)CC(=O)N(C3CCCCC3)[C@@H]2c2ccc(CO)cc2I)cc1 showed a z-score of -0.593. COC(=O)[C@]1(Cc2ccccc2N=[N+]=[N-])N=C(c2ccc(OCCCO)cc2)O[C@@H]1c1ccccc1CN=[N+]=[N-] showed a z-score of -7.07. Compound C=C(C(=O)CC[C@@H](OC(=O)c1ccccc1-c1ccccc1C(=O)O)c1ccc(OCCO)cc1)C(C)C has a z-score of 0.488. CC(C)[Si]1(C(C)C)OCc2cc(-c3ccc(-c4ccc(Cl)c(Cl)c4)o3)nc(-c3ccc(Oc4ccccc4)cc3)c21 showed a z-score of -0.133. O=C1C2C=CC(C(O)c3ccccn3)N(Nc3ccc([N+](=O)[O-])cc3)C2C(=O)N1c1ccccc1 (stereo not given) gave a z-score of -1.03. With O=C1OC[C@@H](c2ccccc2)n2cc(/C=C/c3ccccc3)cc21 the z-score was -0.302. In the case of CC[C@@H](O[Si](C#C[Si](C(C)C)(C(C)C)C(C)C)(C(C)C)C(C)C)c1cn([C@H](C)c2ccccc2)nn1, the z-score is reported as 0.328. In the case of O=C1OCCC/C=C\[C@H]2OC34C=CCN(Cc5ccccc5)C(=O)[C@H]3N(CCO)C(=O)[C@@H]4C12 (stereo not given in full), the z-score is reported as 0.936. For COc1ccc(C(=O)Nc2cccc(CN3C(=O)[C@]4(O[C@H](CC(=O)N(CCO)Cc5ccccc5)[C@@H]([Si](C)(C)c5ccc(OC)cc5)[C@@H]4C)c4ccccc43)c2)cc1, the z-score was -1.52. With COC(=O)[C@@]1(Cc2ccc(F)cc2)[C@H]2c3cc(C(=O)N4CCCC4)n(CCc4c[nH]c5cc(F)ccc45)c3C[C@H]2CN1C(=O)c1ccccc1 the z-score was -0.162.

Source: PubChem BioAssay
